# Data from PubChem BioAssay.
# Activity calls are given as the source filed them. Unless noted, no rule for the calls is given here.
# Experiments:
# [1] = test system: Wnt5a (protein binding on small-molecule microarray); assay: Wnt5a binders on small-molecule microarray, primary screen, biophysical, 635/667 nm fluorescence (AID 1142); conditions: 635 nm fluorescence, higher = more signal;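 also: fluorescence read at 667 nm with signal to noise per printed feature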
# [2] = cell viability in Huh7 cells, primary screen, cytotoxicity control for HCV replication inhibitor project, CellTiter-Glo luminescence, basal, 48 h (AID 1143); conditions: Huh7 HCV replicon, CellTiter-Glo luminescence, 48 h, higher = more signal, called active from +8 up or from −8 down unless noted;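 also: Huh7 hepatoma cells carrying a hepatitis C replication reporter with no stimulus; test concentration not given here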
# [3] = P. aeruginosa biofilm formation inhibitors, primary screen, PAO1 strain, BacTiter-Glo luminescence, LB-PBS (AID 1144); conditions: 12 h, higher = more signal
# [4] = CREB reporter modulators without forskolin, primary screen, cell-based, PC12, CRE-LacZ reporter, unstimulated (AID 1145); conditions: no forskolin, luminescence, 4.5 h; higher = more signal, called active from +8 up or from −8 down unless noted
# [5] = CREB reporter modulators under forskolin, primary screen, cell-based, PC12, CRE-LacZ reporter, forskolin-stimulated (AID 1146); conditions: luminescence, 4.5 h; higher = more signal, called active from +8 up or from −8 down unless noted;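 also: PC12 cells with 6xCRE LacZ reporter stimulated by forskolin 10 µM; beta-galactosidase reporter signal reflecting CREB driven transcription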
# [6] = molecular target: Streptavidin (Streptomyces avidinii) (UniProt P22629); assay: streptavidin binders on small-molecule microarray, primary screen, artefact control for SMM compound annotation, biophysical, 635/667 nm fluorescence (AID 1147); conditions: streptavidin binding, higher = more signal;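 also: signal reflects streptavidin binding to arrayed compounds as a control protein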
# [7] = small-molecule binders of probe aInhba, primary screen, biochemical, small-molecule microarray, 635/667 nm fluorescence (AID 1148); conditions: higher = more signal; small-molecule microarray, probe aInhba, fluorescence unless noted;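 also: score merges 667nm spot fluorescence with signal-to-noise for antibody binding to printed compounds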
# Torsin-1A (Homo sapiens) [8] = molecular target: Torsin-1A (Homo sapiens) (UniProt O14656); assay: torsin A binders from cell lysate, primary screen, small-molecule microarray, wild-type, 635/667 nm (AID 1149); conditions: COS7 hTOR1A-WT lysate, 635 nm fluorescence, higher = more signal
# Torsin-1A (Homo sapiens) [9] = molecular target: Torsin-1A (Homo sapiens) (UniProt O14656); assay: small-molecule binders of mutant TOR1A in lysate, primary screen, cell lysate, small-molecule microarray, COS7 lysate, 635/667 nm fluorescence (AID 1150); conditions: COS7 hTOR1A mutant lysate, 635 nm fluorescence, higher = more signal;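 also: score pools 667 nm emission and signal to noise measuring lysate protein binding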
# [10] = test system: Sonic hedgehog protein (Shh); assay: small-molecule binders of Shh protein, primary screen, biochemical, small-molecule microarray, 635/667 nm fluorescence (AID 1151); conditions: small-molecule microarray binding, 635 nm fluorescence; higher = more signal;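 also: Shh protein binding to compounds spotted on small-molecule microarray slides; score combines spot fluorescence intensity with signal-to-noise across triplicate slides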
# [11] = E. coli DRC41 culture turbidity changes, primary screen, E. coli filamentation inducer project, strain DRC41, OD650, 48 h (AID 1152);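 also: E. coli MC1000 strain DRC41 lacking acrAB efflux pump and sulA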; conditions: E. coli DRC41 (acrAB sulA); higher = more signal, called active from +8 up or from −8 down unless noted
# [12] = small-molecule binders of probe aLefty1, primary screen, biochemical, small-molecule microarray, 635/667 nm fluorescence (AID 1153); conditions: higher = more signal; small-molecule microarray, probe aLefty1, fluorescence unless noted;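 also: score merges spot fluorescence with signal-to-noise ratio from the scanned slide images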
# [13] = PSAC antagonists in infected red cells, primary screen, cell-based, P. falciparum Indochina, OD700, 1 h (AID 1154); conditions: P. falciparum Indochina infected RBC osmotic lysis; higher = more signal, called active from +8 up or from −8 down unless noted
# [14] = PSAC antagonists in infected red cells, primary screen, cell-based, P. falciparum Indochina, OD700, 2 h (AID 1155);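 also: lysis reports solute entry through the parasite surface anion channel PSAC; channel blockers reduce lysis of infected cells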; conditions: P. falciparum Indochina infected erythrocytes, osmotic lysis OD700; higher = more signal, called active from +8 up or from −8 down unless noted
# [15] = osmotic lysis modulators in infected erythrocytes, primary screen, PSAC antagonist project, cell-based, P. falciparum Indochina, OD700, 3 h (AID 1156); conditions: higher = more signal, called active from +8 up or from −8 down unless noted
# [16] = PSAC antagonists in infected red cells, primary screen, cell-based, P. falciparum Indochina, OD700, 18 h (AID 1157); conditions: P. falciparum Indochina infected erythrocytes, osmotic lysis OD700, 18 h; higher = more signal, called active from +8 up or from −8 down unless noted
# [17] = modulators of S6 phosphorylation in cells, primary screen, cell-based, A549, cytoblot, luminescence, serum-stimulated (AID 1158); conditions: A549 phospho-S6 cytoblot, 5 h, higher = more signal;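 also: serum-stimulated A549 lung adenocarcinoma cells; signal is phosphorylated S6 detected by cytoblot immunostaining with HRP secondary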
# [18] = molecular target: NADPH oxidase 2 (Homo sapiens) (UniProt P04839); assay: NOX2-dependent H2O2 signal modulators, primary screen, NOX inhibitor project, cell-based, HEK293-NOX2, PMA-stimulated, Amplex Red fluorescence (AID 1159); conditions: 45 min; higher = more signal, called active from +8 up or from −8 down unless noted; also: test concentration not given here
# [19] = molecular target: NADPH oxidase 4 (Homo sapiens) (UniProt Q9NPH5); assay: NOX4-dependent H2O2 signal modulators, primary screen, NOX inhibitor project, cell-based, HEK293-NOX4, tetracycline-induced, Amplex Red fluorescence (AID 1160); conditions: 45 min; higher = more signal, called active from +8 up or from −8 down unless noted
# [20] = molecular target: NADPH oxidase 5 (Homo sapiens) (UniProt Q96PH1); assay: NOX5-dependent H2O2 signal modulators, primary screen, NOX inhibitor project, cell-based, HEK293-NOX5, Amplex Red fluorescence (AID 1161); conditions: HEK293-NOX5, ionomycin, 45 min, higher = more signal
# NADPH oxidase 5 (Homo sapiens), sequence (Q96PH1 whole entry, looked up): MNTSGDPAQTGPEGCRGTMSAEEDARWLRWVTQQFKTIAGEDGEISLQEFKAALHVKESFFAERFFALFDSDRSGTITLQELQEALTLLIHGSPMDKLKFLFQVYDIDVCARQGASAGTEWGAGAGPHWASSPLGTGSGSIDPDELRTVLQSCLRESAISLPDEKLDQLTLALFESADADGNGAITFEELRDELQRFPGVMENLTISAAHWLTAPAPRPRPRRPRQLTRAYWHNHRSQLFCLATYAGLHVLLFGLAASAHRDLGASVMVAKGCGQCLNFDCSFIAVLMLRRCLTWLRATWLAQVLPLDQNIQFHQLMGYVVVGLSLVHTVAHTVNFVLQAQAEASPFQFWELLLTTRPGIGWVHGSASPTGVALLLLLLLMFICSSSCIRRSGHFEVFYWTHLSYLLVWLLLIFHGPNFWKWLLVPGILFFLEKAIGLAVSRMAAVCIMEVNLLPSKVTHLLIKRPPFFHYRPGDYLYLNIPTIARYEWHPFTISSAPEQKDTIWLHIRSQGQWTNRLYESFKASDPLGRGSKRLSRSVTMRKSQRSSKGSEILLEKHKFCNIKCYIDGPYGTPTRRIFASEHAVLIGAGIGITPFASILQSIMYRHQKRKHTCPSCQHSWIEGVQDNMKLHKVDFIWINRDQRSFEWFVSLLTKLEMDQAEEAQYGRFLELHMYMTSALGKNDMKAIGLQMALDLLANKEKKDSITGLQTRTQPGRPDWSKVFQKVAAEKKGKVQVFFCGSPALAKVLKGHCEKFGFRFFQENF
# Torsin-1A (Homo sapiens), sequence (O14656 whole entry, looked up): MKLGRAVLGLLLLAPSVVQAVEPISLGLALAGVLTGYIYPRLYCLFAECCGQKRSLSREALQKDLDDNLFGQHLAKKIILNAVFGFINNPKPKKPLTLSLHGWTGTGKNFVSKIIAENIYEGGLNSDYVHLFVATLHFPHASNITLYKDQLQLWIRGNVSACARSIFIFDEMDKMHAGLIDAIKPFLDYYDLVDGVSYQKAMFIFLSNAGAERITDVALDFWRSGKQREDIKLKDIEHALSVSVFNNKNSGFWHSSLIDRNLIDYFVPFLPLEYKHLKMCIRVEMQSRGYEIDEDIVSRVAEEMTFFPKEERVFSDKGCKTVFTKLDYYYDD
# NADPH oxidase 2 (Homo sapiens), sequence (P04839 whole entry, looked up): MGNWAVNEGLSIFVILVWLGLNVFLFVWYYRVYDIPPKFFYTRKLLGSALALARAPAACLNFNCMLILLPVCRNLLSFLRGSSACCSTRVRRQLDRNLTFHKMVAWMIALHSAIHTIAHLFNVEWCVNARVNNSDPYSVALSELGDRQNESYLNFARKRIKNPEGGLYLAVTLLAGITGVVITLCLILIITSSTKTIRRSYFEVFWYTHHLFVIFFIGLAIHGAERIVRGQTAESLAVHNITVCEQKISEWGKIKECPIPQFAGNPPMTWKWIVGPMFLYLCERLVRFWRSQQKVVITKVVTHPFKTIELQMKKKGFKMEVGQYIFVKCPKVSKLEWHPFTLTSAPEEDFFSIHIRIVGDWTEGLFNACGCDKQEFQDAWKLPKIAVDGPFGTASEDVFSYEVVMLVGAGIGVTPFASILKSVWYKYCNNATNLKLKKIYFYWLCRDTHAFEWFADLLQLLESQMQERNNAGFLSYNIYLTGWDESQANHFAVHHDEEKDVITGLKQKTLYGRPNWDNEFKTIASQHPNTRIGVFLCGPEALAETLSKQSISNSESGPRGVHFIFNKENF
# NADPH oxidase 4 (Homo sapiens), sequence (Q9NPH5 whole entry, looked up): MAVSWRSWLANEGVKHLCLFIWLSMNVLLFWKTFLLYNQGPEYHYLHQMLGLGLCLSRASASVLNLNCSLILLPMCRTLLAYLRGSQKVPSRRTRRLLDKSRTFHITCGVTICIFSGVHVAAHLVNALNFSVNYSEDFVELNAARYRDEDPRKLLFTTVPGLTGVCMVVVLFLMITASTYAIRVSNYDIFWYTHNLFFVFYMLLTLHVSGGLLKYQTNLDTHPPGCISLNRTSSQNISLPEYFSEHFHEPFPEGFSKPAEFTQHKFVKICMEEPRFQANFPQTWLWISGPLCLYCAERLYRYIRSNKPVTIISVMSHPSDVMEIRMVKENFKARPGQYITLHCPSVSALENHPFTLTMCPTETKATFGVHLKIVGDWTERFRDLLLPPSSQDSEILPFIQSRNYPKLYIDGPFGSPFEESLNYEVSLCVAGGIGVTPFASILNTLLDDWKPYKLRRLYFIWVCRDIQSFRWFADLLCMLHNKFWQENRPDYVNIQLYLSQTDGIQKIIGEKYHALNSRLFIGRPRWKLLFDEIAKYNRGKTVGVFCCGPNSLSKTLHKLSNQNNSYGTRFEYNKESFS
# Streptavidin (Streptomyces avidinii), sequence (P22629 whole entry, looked up): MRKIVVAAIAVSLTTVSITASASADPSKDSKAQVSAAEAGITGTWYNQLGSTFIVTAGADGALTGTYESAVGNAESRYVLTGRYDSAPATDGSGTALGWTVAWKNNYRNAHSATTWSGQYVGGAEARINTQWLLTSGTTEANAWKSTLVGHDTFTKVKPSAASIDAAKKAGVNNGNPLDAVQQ
Compound,composite z-score [1],z-score [2],z-score [3],z-score [4],z-score [5],composite z-score [6],composite z-score [7],composite z-score (Torsin-1A (Homo sapiens) [8]),composite z-score (Torsin-1A (Homo sapiens) [9]),composite z-score [10],z-score [11],composite z-score [12],z-score [13],z-score [14],z-score [15],z-score [16],z-score [17],z-score [18],z-score [19],z-score [20]
C[C@@H]1OC=C2[C@@H](O)[C@H]3O[C@H]3C(=O)[C@]23[C@H]1[C@H]1C2=C([C@@H](O)[C@H]4O[C@H]4C2=O)[C@@H]3O[C@@H]1C,-0.0894,0.612 (inactive),0.389 (inactive),1.01 (inactive),1.04 (inactive),-0.0542,-0.206,0.924,0.419,0.881,-0.418 (inactive),-0.27,-0.531 (inactive),0.407 (inactive),-0.655 (inactive),0.0502 (inactive),0.0176,1.2 (inactive),0.214 (inactive),-0.31
C[C@@H]1Cc2c(cnc3c2CN(C)CC3)CO1,0.0844,-1.38 (inactive),-0.181 (inactive),-0.258 (inactive),-1.05 (inactive),-0.179,-0.0523,0.742,1.12,1.71,-0.397 (inactive),-0.152,-0.0969 (inactive),-0.0787 (inactive),0.123 (inactive),0.0517 (inactive),-0.0609,1.5 (inactive),0.188 (inactive),-0.719
C=C(CC1(CNP(=O)(c2ccccc2)c2ccccc2)CC1)c1ccccc1,0.0774,-0.649 (inactive),0.366 (inactive),-0.182 (inactive),-0.418 (inactive),-0.0187,0.102,-0.27,0.449,-1.31,-0.822 (inactive),0.241,1.41 (inactive),0.453 (inactive),1.07 (inactive),0.519 (inactive),-0.254,-0.335 (inactive),-0.4 (inactive),-2.42
CCCC[C@@H]1C[C@H]1[C@@H](NP(=O)(c1ccccc1)c1ccccc1)c1ccc(Cl)cc1,0.0234,-0.971 (inactive),-0.451 (inactive),-0.379 (inactive),-0.273 (inactive),0.239,0.157,-1.53,-0.202,-1.29,-1.26 (inactive),0.337,7.22 (inactive),1.78 (inactive),0.394 (inactive),0.788 (inactive),-0.554,-1.87 (inactive),-1.56 (inactive),0.453
CCCc1cc2c(n1Cc1ccc(C)cc1)C(C)C1CN(C(=O)c3ccccc3)C(C)(C(=O)OC)C21 (stereo not given),0.667,-2.69 (inactive),0.426 (inactive),1.53 (inactive),1.57 (inactive),1.23,0.643,0.55,1.06,-0.2,-0.692 (inactive),1.33,1.5 (inactive),-0.732 (inactive),0.454 (inactive),-1.81 (inactive),1.39,-0.714 (inactive),-0.757 (inactive),-3.63
COC(=O)C1(C)C=C2C(=C(C)C(=O)C2C)CN1 (stereo not given),-0.163,0.0631 (inactive),-0.596 (inactive),-0.182 (inactive),3.71 (inactive),-0.164,0.0442,0.219,-0.186,-0.473,-1.84 (inactive),0.257,0.539 (inactive),0.405 (inactive),1.16 (inactive),0.643 (inactive),-0.232,-0.172 (inactive),-2.31 (inactive),-3.35
OCc1ccc(C2=CC(c3cccs3)N(Cc3cccc(OC(F)(F)F)c3)CC2)cc1 (stereo not given),0.136,-4.06 (inactive),1.28 (inactive),1.54 (inactive),-0.162 (inactive),-0.0232,-0.0719,0.761,1.16,1.05,-0.915 (inactive),-0.148,3.92 (inactive),1.2 (inactive),-0.18 (inactive),0.822 (inactive),-0.0923,0.655 (inactive),-0.666 (inactive),-1.38
CN1CCc2nc(CO)c(CO)cc2C1,0.233,-0.0958 (inactive),0.424 (inactive),1.37 (inactive),-0.0826 (inactive),0.0991,0.0442,-0.0701,0.557,0.424,0.0958 (inactive),0.0504,0.297 (inactive),0.538 (inactive),-0.508 (inactive),0.101 (inactive),-0.121,1.62 (inactive),-1.25 (inactive),-0.795
